From PubChem BioAssay AID708 (SRMLSC, 2007)
Fewer than 10 of roughly 65,000 compounds were called active.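 The calls were made as follows: active = at 10 µM dose, initial 340 nm absorbance at least 2 fold that of control wells; inactive = change under 2 fold.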 A selection follows.

Test: compound light absorbance at 340 nm, profiling panel, artefact control, biochemical, MLSMR library, data from PS, PMK, MK assays (AID 708);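 also: initial absorbance extrapolated from kinetic A340 decline of NADH oxidation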
Conditions: compound absorbance at 340 nm, fold over control; at 10 µM; active compounds read high

Fold change, inactive:
CCCc1cc(=O)[nH]c(SCC(=O)OCc2ccccc2)n1 1.02
CCOC(=O)C1=C(C)N=c2s/c(=C\C(=O)OC)c(=O)n2C1c1ccc(OC)cc1 (stereo not given) 1.09
CCOC(=O)C1CCCN(Cc2nc(N)nc(Nc3ccc(C)cc3)n2)C1 (stereo not given) 1
CN(C)CCNC(=O)C(C(=O)c1ccccc1)n1ccccc1=O (stereo not given) 1.03
COCCNC(=S)c1ccc(OC)cc1 1.01
CCOC(=O)CSc1nnc(-c2cccc(Br)c2)o1 1.02
N#Cc1nc(N)nc(N(c2ccccc2)c2ccccc2)n1 1
Cc1ccccc1N1C(=O)C2ON(c3ccccc3)C(c3ccncc3)C2C1=O (stereo not given) 0.99
O=C(CCN1C(=O)c2ccccc2C1=O)NCCN1CCOCC1 0.99
COc1ccccc1-c1cc(C(=O)NCCCn2ccnc2)no1 0.99
NC(=O)Cn1c(=O)oc2ccccc21 0.97
O=C(Cn1c(=O)sc2ccccc21)Nc1nc2c(s1)CCCC2 1.03
O=C(Cn1nc(C(F)(F)F)c2c1CCC2)NCc1ccc(F)cc1 1.04
Cc1ccc(Oc2ccc(N)cc2)cc1 1.02
CCOC(=O)N1CCN(C(=O)CSc2nnc(-c3c[nH]c4ccccc34)n2CCOC)CC1 1.06
Cc1ccc(N2CCN(S(=O)(=O)N(C)C)CC2)cc1Cl 1.01
O=S(N1CCCCCC1)C12CC3CC(CC(C3)C1)C2 (stereo not given) 0.99
CC(C)OC(=O)CN1C(=O)c2ccccc2C1=O 1.01
CCS(=O)(=O)N1CCC(C(=O)N2CCN(c3ccccc3)CC2)CC1 1.02
CC1(C)CC(=O)c2sc(N)nc2C1 1.11
O=C(NCc1ccco1)c1cnn2c(C(F)(F)F)cc(-c3ccco3)nc12 1.04
CC1CCCN(c2ccc(C(=O)NCCc3ccccc3)cn2)C1 (stereo not given) 1.04
O=C(c1ccc2c(c1)C(=O)N(c1ccc(Cl)cc1)C2=O)N1CCN(c2ccccn2)CC1 1
Cc1ccc2c(c1)c1ncn(CCC3=CCCCC3)c(=O)c1n2C 1
CCNc1nc(SCCOc2ccccc2)nc(N(C)C)n1 1.04
CCC(C(=O)NC1CCCC1)N(C(=O)c1snc(C(N)=O)c1N)c1ccc2c(c1)OCCO2 (stereo not given) 1.1
COc1ccc(C(=O)N(CCN2CCOCC2)CC(=O)NC2CCCC2)cc1OC 0.98
OCCCN1c2ccccc2Nc2nnc(-c3ccccc3)cc21 1.04
COc1ccccc1-c1cc(C(=O)N2CCCCC2)no1 1.02
Cc1ccc2nc(-c3ccc(SCC(=O)Nc4cc(C)on4)nc3)[nH]c2c1 1.14
CCNS(=O)(=O)c1ccc(NC(=O)Nc2cccc(OC)c2)cc1 1.06
O=C(NC1CCCC1)c1ccc(Br)s1 1.03
CCOC(=O)CSc1nnc(CNC(=O)Cc2ccccc2)n1-c1ccccc1OC 0.99
CCOc1ccc(C(CC(=O)O)NC(=O)COc2ccccc2)cc1 (stereo not given) 1.03
CCCC1C(c2ccccc2)C(C#N)(C#N)C2(C#N)CC1(N)NC2=O (stereo not given) 1.02
C#CCNc1nc(C(C)C)nc2c1nnn2Cc1ccccc1F 1.04
CN(C)/C=C1\C=C(c2ccccc2)OC1=O 1.21
O=C(c1cnn2ccccc12)N1CCc2ccccc21 1.12
CCOc1ccc(Cn2nnc(C(=O)Nc3ccc(OC)cc3OC)c2N)cc1 0.98
COc1ccc(NC(=O)c2cccc(NC(=O)c3ccco3)c2)c(OC)c1 1.07
O=C(NCCc1ccccn1)c1ccc(COc2ccccc2)o1 0.98
CCOC(=O)C1CCN(C(=O)Nc2ccc(Cl)cc2)CC1 1.01
COc1cccc(N(CC(=O)NC2CCCC2)C(=O)Cn2nnc(-c3ccc(C)cc3)n2)c1 1.01
Cc1nc(SCC(=O)Nc2cc(C)on2)c2c3c(sc2n1)CCCC3 1.02
CC1CCN(Cc2nc3c(c(=O)n(C)c(=O)n3C)n2CCc2ccccc2)CC1 0.98
NC(=O)COc1ccc2c3c(c(=O)oc2c1)CCCCC3 1.15
CCc1cc(=O)oc2cc(OCC(=O)N3CCCc4ccccc43)ccc12 1.08
CCOC(=O)N1CCC(NC(=O)CCc2cn(C)c3ccccc23)CC1 0.98
Cc1ccnc(N2C(=O)c3ccccc3C2Nc2ccc3c(c2)OCCO3)c1 (stereo not given) 1.06
CCOc1ccc(-c2cn(S(=O)(=O)c3cccc4nsnc34)nc2N)cc1 0.98
c1ccc(-n2ncc3c2ncn2c(CSc4nc5ccccc5s4)nnc32)cc1 1.06
c1ccc2c(CNn3cnnc3)cccc2c1 1.05
Cc1ccc(C(=O)NCC2CCCO2)o1 (stereo not given) 1.04
CCn1c(CSc2nncn2-c2ccc(OC)cc2)nc2cc(S(=O)(=O)N(C)C)ccc21 0.96
CC(C)(O)C#Cc1ccc(C(=O)N2CCC(C(N)=O)(N3CCCCC3)CC2)cc1 1.04
CCN(CC)S(=O)(=O)c1ccc2nc(COC(=O)c3n[nH]c4ccccc34)[nH]c2c1 1.03
COc1cccc(-c2nnc(NC(=O)c3ccc(S(=O)(=O)N(CC(C)C)CC(C)C)cc3)o2)c1 1.06
CC12COC3(C(=O)Nc4ccc(Cl)cn4)CC1CCC32C (stereo not given) 1.04
Cc1nc(N2CCCC2C(=O)O)c2oc3ccccc3c2n1 (stereo not given) 1.02
CCCCN(CC)CCCNC(=O)CS(=O)(=O)Cc1nc(-c2cccc(OC)c2)oc1C 1
CC(=O)Nc1cccc(Oc2cc(C#N)c(C#N)cc2N2CCOCC2)c1 1.1
Cn1c2ccccc2c2c(C(=O)N3CCN(c4ccc(F)cc4)CC3)cn(C3CCCC3)c(=O)c21 1.05
COc1ccc(CCNS(=O)(=O)c2ccc(C(=O)NCc3ccco3)cc2)cc1OC 0.99
Cc1ccc(S(=O)(=O)NC(C)C(=O)Nc2ccccc2C(=O)N2CCCC2)cc1 (stereo not given) 0.96
COc1ccc(-n2nnnc2SCC(=O)c2ccc(OC)c(OC)c2)cc1 1.03
Cn1cnc2c1c(=O)n(Cc1c(Cl)cccc1Cl)c(=O)n2C 1.04
Cc1cc(C(=O)NCCCc2ccccc2)no1 1
COc1ccc(C(=O)Cn2nnc(-c3ccc(N4CCOCC4)cc3)n2)cc1OC 1
CCOc1cccc(-c2nn3c(-c4ccccn4)nnc3s2)c1 1.01
O=C(CN1CCN(C(=O)c2ccco2)CC1)Nc1ccc(Cl)c(C(F)(F)F)c1 1
